Assay outcomes from PubChem.
Hits are enriched below; roughly 32% of the tested compounds scored in any of these assays.
PostGolgi yeast = growth inhibition of a yeast mutant, post-Golgi transport screen. post-Golgi transport phenotypic cell assay. actives 0.9% (n = 98,000). AID 739. inhibition, % at 10 µM;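 note: yeast cells grown in 1536-well plates; yeast grown about 18 h at 30C before absorbance read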
CYP2C19 activ = activators of human cytochrome P450 2C19 | recombinant CYP2C19, luciferin-H EGE luminescence; hits give high values; 0 = fully inhibited enzyme, 1 = untreated enzyme | activation factor at 5 µM | 96,000 tested, under 10 active;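 active = activation factor of at least 2 at 5 µM in the primary screen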;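 note: 0 = wells with 2.5 mM tranylcypromine and 1 = vehicle-only wells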
Target sequence (P33261 whole entry, looked up): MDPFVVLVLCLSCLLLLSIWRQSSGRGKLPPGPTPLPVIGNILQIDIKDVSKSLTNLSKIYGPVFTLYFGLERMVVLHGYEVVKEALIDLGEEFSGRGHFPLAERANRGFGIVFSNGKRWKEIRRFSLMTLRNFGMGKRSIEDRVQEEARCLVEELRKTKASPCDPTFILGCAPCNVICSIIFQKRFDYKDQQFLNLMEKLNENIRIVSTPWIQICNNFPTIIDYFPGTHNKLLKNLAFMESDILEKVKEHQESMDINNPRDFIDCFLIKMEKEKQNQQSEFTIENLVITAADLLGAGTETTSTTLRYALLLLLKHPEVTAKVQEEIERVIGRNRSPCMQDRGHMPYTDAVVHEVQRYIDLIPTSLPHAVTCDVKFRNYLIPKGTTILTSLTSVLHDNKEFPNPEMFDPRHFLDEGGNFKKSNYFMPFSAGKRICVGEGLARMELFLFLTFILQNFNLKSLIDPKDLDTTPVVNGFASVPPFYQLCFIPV
CYP2C9 inh = human CYP2C9 inhibition; CYP2C9 Supersomes, luciferin-H conversion, luminescence; inhibition, % at 5 µM; actives 20% (n = 96,000); AID 777;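 active = blocking of liver enzyme CYP2C9 beyond about 50% at 5 µM, limit read from the data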
CYP2C19 inhib = human CYP2C19 inhibition | CYP2C19 Supersomes, luciferin-H EGE luminescence, 30 min | AID 778 | P33261 | inhibition, % at 5 µM | actives 21% (n = 96,000);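 active = CYP2C19 inhibition above a set limit at 5 µM in the primary screen, cut at about 50% in these data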;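 note: plate controls were negative control wells for no effect and 2.5 mM tranylcypromine positive control for full effect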
CYP2C9 activ = increases human cytochrome P450 2C9 activity; P11712; recombinant CYP2C9, luciferin-H conversion, luminescence; hits give high values; factor 1 = untreated enzyme, 0 = blocked; activation factor at 5 µM; actives 1.4% (n = 96,000); AID 1024;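 active = activation factor of 2 or more for CYP2C9 at a 5 µM dose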;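 note: 0 = sulfaphenazole-blocked wells and 1 = vehicle-only wells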
PostGolgi ctrl = inhibits growth of the yeast control strain; actives 5% (n = 98,000); AID 738; efflux-deficient yeast background strain, growth absorbance A615, 16 h; inhibition, % at 10 µM
An asterisk follows results filed as active; . = no result given. Cut-off read from the data, not from the text of the source, unless noted: active = inhibition above about 30%; inactive = the rest.

SMILES | PostGolgi yeast | CYP2C19 activ | CYP2C9 inh | CYP2C19 inhib | CYP2C9 activ | PostGolgi ctrl
CC(C)(CNS(=O)(=O)c1ccc(F)cc1)CNS(=O)(=O)c1ccc(F)cc1 | 3 | 0.7 | 0 | 32 | 1 | 5
Cc1ccc(C)c(N2CCN(C(=O)CN(C)S(=O)(=O)c3cnc[nH]3)CC2)c1 | -9 | 0.1 | 100* | 92* | 0 | 6
CC1CCN(S(=O)(=O)c2cccc(C(=O)Nc3nccs3)c2)CC1 | 0 | 0.9 | 14 | 12 | 0.9 | 7
CCOC(=O)c1cc(CN2CCOCC2)oc1-c1ccccc1 | 0 | 0.7 | 22 | 26 | 0.8 | 1
O=C(Nc1cccc(C(F)(F)F)c1)N(Cc1ccc(Cl)cc1)CC(O)C(F)(F)F (stereo not drawn) | -10 | 0.5 | 37 | 48 | 0.6 | 51*
Cc1cccc(NC(=O)C2(C)CC3c4ccccc4C2c2ccccc23)c1 (stereo not drawn) | -5 | 1 | 14 | -2 | 0.9 | 7
Cn1c(=O)cc(SCC(=O)Nc2cccnc2)c2ccccc21 | -10 | 0.8 | -102 | 18 | 2* | 11
CCOC(=O)C1CCCn2c1nc1sc3c(c1c2=O)CCCC3 (stereo not drawn) | -7 | 0.3 | 77* | 66* | 0.2 | 38*
COc1cccc(NS(=O)(=O)c2ccc(Br)s2)c1 | -5 | 0 | 84* | 100* | 0.2 | 12
O=C(C1Cc2ccccc2CN1S(=O)(=O)c1ccc(F)cc1)N1CCCCC1 (stereo not drawn) | 0 | 0.8 | 7 | 19 | 0.9 | 12
N#CC1=C(N)n2c(s/c(=C\c3ccco3)c2=O)=C(C#N)C1c1ccco1 (stereo not drawn) | 18 | 0.9 | 51* | 5 | 0.5 | 11
COc1cc2c(cc1OC)C(C(=O)Nc1ccc3c(c1)OCCO3)C(c1cccnc1)N(C)C2=O (stereo not drawn) | -4 | 1 | 54* | 3 | 0.5 | 1
CC(=O)/C(=N\Nc1ccc(C)cc1)N1CCOCC1 | 20 | 0.2 | 36 | 80* | 0.6 | -9
CC(=O)Nc1ccc(S(=O)(=O)Oc2cccc(N3C(=O)C4CC=CCC4C3=O)c2)cc1 (stereo not drawn) | 2 | 0.6 | 59* | 43 | 0.4 | -2
CCC1CCCCN1C(=O)CSc1nnc(-c2ccc3c(c2)OCCO3)o1 (stereo not drawn) | -6 | 0 | 80* | 99* | 0.2 | 4
Cc1ccc(Cl)cc1N1CCN(C(=O)C2CCN(c3nnc(-n4cccc4)s3)CC2)CC1 | -1 | 0.6 | 85* | 38 | 0.1 | 22
CC(C)n1c(C(O)c2ccc3c(c2)OCO3)nc2ccccc21 (stereo not drawn) | -2 | 0 | 53* | 98* | 0.5 | 4
COc1ccc(Nc2nc(N)nc(COc3ccc(OC)cc3)n2)cc1 | -1 | 1.1 | -2 | -10 | 1 | 4
CC(C)C1=C2OC(N)=C(C#N)C(C#N)=C2C(C)CC1 (stereo not drawn) | 5 | 0.8 | 10 | 15 | 0.9 | 17
N#Cc1ccc(-c2ccc(F)cc2)nc1SCC(=O)Nc1sc2c(c1C#N)CCC2 | -30 | 1.1 | -3 | -11 | 1 | 16
CC(=O)NC1CSCC1OC(C)=O (stereo not drawn) | -1 | 1.1 | -20 | -10 | 1.2 | -3
CCC(CCC(=O)Nc1ccc(S(N)(=O)=O)cc1)C(=O)O (stereo not drawn) | -2 | 0.9 | 7 | 6 | 0.9 | -1
CC(C)NC(=S)N/N=C/c1cccs1 | 2 | 0.2 | 37 | 82* | 0.6 | 3
CCN=C(N/N=C/c1ccc([N+](=O)[O-])cc1)SC | -4 | 0.6 | 27 | 43 | 0.7 | -1
O=C(c1ccco1)N1CCN(S(=O)(=O)c2ccc(F)cc2)CC1 | -5 | 0.5 | 14 | 53* | 0.9 | -7
SMILES | PostGolgi yeast | CYP2C19 activ | CYP2C9 inh | CYP2C19 inhib | CYP2C9 activ | PostGolgi ctrl
Cc1nc2cc(-c3cccc(F)c3)nn2c(C)c1CCC(=O)NC(C)CCc1ccco1 (stereo not drawn) | 41* | 0.1 | 91* | 91* | 0.1 | 30
CCN(c1ccccc1)S(=O)(=O)c1ccc(C(=O)Nc2nnc(COC)o2)cc1 | -3 | 1.1 | 70* | -8 | 0.3 | 8
CC1(C(=O)N2CC3(CC(c4cccc([N+](=O)[O-])c4)=NO3)C[C@H]2C(=O)NCC(N)=O)CC1 (stereo partly drawn) | -6 | 1 | -15 | 5 | 1.1 | 8
Cc1cccc(NC(=O)CSCc2c(C)noc2C)c1C | 7 | 0.3 | -9 | 74* | 1.1 | -3
c1ccc(-c2ncc(CSc3nncn3-c3ccccc3)s2)cc1 | 0 | 0.4 | -26 | 59* | 1.3 | -3
CN(CC(=O)N1CCN(C2CCCCC2)CC1)S(=O)(=O)c1cccc2nsnc12 | -1 | 1.1 | 12 | -10 | 0.9 | 7
CS(=O)(=O)N(CCc1ccccc1)CC(=O)NCc1ccccn1 | 3 | 0.6 | 18 | 36 | 0.8 | 7
COc1cccc(NS(=O)(=O)c2c(C)cc(C)cc2C)c1 | -4 | 0 | 58* | 100* | 0.4 | 32*
Cc1ccc(C)c(C(C)NC(=O)C2C3CCC(O3)C2C(=O)O)c1 (stereo not drawn) | 3 | 0.9 | 6 | 5 | 0.9 | -3
Cc1cc(C)c(C#N)c(SCC(=O)N2CCN(Cc3ccccc3)CC2)n1 | 16 | 0.5 | 30 | 52* | 0.7 | 31*
Cc1nc2c(c3c1[nH]c1ccccc13)C(=O)CC(C)(C)C2 | -17 | 0.6 | -183 | 39 | 2.8* | 25
CCCCSc1nc2c(cnn2-c2ccc(Cl)cc2)c(=O)[nH]1 | -2 | 1 | 29 | 1 | 0.7 | 8
O=c1ccccn1Cc1ccccc1F | -1 | 1.1 | -16 | -11 | 1.2 | 3
Cc1ccc2nc(NC3=NCN(C4CCCCC4)CN3)nc(C)c2c1 | . | 1.1 | -8 | -11 | 1.1 | .
O=C(CN1CCN(c2ccc(F)cc2)CC1)Nc1ccc(F)c(F)c1 | 1 | 0.7 | 32 | 31 | 0.7 | 13
CCOC(=O)c1[nH]c(C(=O)O)c(CCN(CC)CC)c1C | -2 | 1 | 7 | -2 | 0.9 | 3
C#CCSc1nc(-c2ccccc2)cc(C(F)(F)F)c1C#N | 3 | 1.1 | 2 | -5 | 1 | 0
CCOC(=O)N1CCN(C(=S)Nc2cccc(C)c2)CC1 | -7 | 0.7 | -6 | 34 | 1.1 | -3
CCN(CCCNC(=O)CCn1c(=O)[nH]c2ccccc2c1=O)c1ccccc1 | -6 | 0.4 | 25 | 62* | 0.8 | 2
CC(C)c1ccc(C(=O)CC2(O)C(=O)N(CN3CCOCC3)c3ccccc32)cc1 (stereo not drawn) | -7 | 0.2 | 18 | 78* | 0.8 | 0
CN(c1cccc(NC(=O)Nc2cccc(Cl)c2)c1)S(C)(=O)=O | 7 | 0.4 | 72* | 62* | 0.3 | -1
CC1(C)CC(=O)C2=C(C1)N=c1s/c(=C/c3ccc(F)c(F)c3)c(=O)n1C2c1ccc(F)cc1 (stereo not drawn) | 23 | 1 | 27 | 2 | 0.7 | 31*
c1ccc2c(c1)nc(N1CCOCC1)c1nnnn12 | -5 | 1.1 | -9 | -6 | 1.1 | 2
COc1ccc(Cl)cc1C(=O)CSc1nnnn1C1CCCCC1 | -12 | 0.3 | -4 | 69* | 1 | 29
COc1ccc(CNC(=O)CSc2nc3nc(C)cc(C)n3n2)cc1 | 15 | 0.8 | 61* | 20 | 0.4 | -2
